Measured values published in PubChem BioAssay (Tox21).
Values without a mark were called inactive. Inconclusive results are not listed. Calls of active or inactive are those of the source. Calls come from the whole dose curve.
% is set by controls: 0 for no effect and ±100 for the full control effect.

What follows are compounds tested against Acetylcholinesterase (Homo sapiens) (UniProt P22303) (assay: Acetylcholinesterase (AChE) small molecule antagonists: colormetric cell-based qHTS assay (AID 1347395; note: nearly all actives have a fitted effect of over 30% in size)). Settings: SH-SY5Y cells AChE activity, colorimetric (Ellman); series mostly up to 115 µM; activity, negative = inhibition: at the top concentration.
Chain of Acetylcholinesterase (Homo sapiens) (P22303 whole entry, looked up): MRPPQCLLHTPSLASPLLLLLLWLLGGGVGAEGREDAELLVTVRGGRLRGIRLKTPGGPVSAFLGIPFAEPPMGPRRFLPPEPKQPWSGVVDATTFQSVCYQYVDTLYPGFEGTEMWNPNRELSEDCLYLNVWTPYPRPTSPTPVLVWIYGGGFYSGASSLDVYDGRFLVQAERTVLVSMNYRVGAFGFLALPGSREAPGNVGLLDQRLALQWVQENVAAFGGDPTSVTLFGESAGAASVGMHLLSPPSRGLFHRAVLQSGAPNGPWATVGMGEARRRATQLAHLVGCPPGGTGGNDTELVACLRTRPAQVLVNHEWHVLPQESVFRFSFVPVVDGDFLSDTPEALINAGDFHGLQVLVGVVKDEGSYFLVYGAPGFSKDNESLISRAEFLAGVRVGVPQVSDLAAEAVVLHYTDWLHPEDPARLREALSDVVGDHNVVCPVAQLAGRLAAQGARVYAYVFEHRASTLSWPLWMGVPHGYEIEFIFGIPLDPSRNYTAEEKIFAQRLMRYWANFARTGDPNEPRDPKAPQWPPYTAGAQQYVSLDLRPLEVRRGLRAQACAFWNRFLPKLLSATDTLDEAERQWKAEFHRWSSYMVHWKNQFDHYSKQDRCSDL
Outline: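 Quantitative HTS in attached SH-SY5Y cells: 30 min compound exposure, then 90 min with acetylthiocholine and DTNB at 37 C; colour from thiocholine reports AChE activity.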
With Cc1ccc(C(=O)O)o1 the Potency was “inactive”.
Oc1ccc(N=Nc2ccccc2)cc1 was tested, and the “activity, negative = inhibition” value was 5.13%.
In the case of O=[N+]([O-])c1ccc2ncccc2c1, the “activity, negative = inhibition” value was -12.9%.
With CCCC(C)=O the Potency was “inactive”.
CCCC(C)CCC(C)=O (stereo not given) was tested, and the “activity, negative = inhibition” value was 0.268%.
In the case of C=CC(=C)CCC=C(C)C, the “activity, negative = inhibition” value was 2.33%.
For CN(C)c1ccc(N=NS(=O)(=O)O)cc1, the “activity, negative = inhibition” value was 49.1%.
For BrCCOc1ccccc1, the “activity, negative = inhibition” value was 0.635%.
For NNc1nnc(NN)c2ccccc12, the “activity, negative = inhibition” value was -3.77% [at 52.9 µM].
O=C(CCN1CCN(CCO)CC1)N1c2ccccc2Sc2ccc(C(F)(F)F)cc21 was tested, and the “activity, negative = inhibition” value was 0.375% [at 52.9 µM].
For O=C(O)c1ccc(O)cc1, the “activity, negative = inhibition” value was 3.06%.
For CC(=O)CC/C=C(\C)CC/C=C(\C)CC/C=C(\C)CCC=C(C)C, the “activity, negative = inhibition” value was -1.38% [at 52.9 µM].
In the case of CC(C)CC(C)CC(O)CC(C)C (stereo not given), the Potency was “inactive”.
For O=Cc1ccc(O)c(O)c1O, the “activity, negative = inhibition” value was -5.68% [at 52.9 µM].
In the case of CCC(C)(C)c1cc(O)c(C(C)(C)CC)cc1O, the “activity, negative = inhibition” value was -2.31%.
In the case of O=C(O)c1cc(O)c2c(c1)C(=O)c1cccc(O)c1C2=O, the “activity, negative = inhibition” value was 0.921%.
In the case of CCCCCCC=O, the Potency was “inactive”.
For Cn1ccc2cc3c(cc21)CCN3C(=O)Nc1cccnc1, the activity, negative = inhibition was -3.7% [at 23.6 µM].
For C/C(=N\O)c1ccc(OCC(=O)N2CCCCC2)cc1, the “activity, negative = inhibition” value was -1.38% [at 52.9 µM].
For CCCCCC[C@@H](O)C/C=C\CCCCCCCC(=O)OC, the “activity, negative = inhibition” value was -2.39%.
With CCC(C)(C)OC the “activity, negative = inhibition” value was -2.97%.
In the case of CCO[Si](CCCS)(OCC)OCC, the “activity, negative = inhibition” value was 0.967%.
CC(C)=CCC[C@@](C)(O)[C@H]1CC=C(C)CC1 was tested, and the “activity, negative = inhibition” value was -0.281% [at 52.9 µM].
With O=c1n(CC2CO2)c(=O)n(CC2CO2)c(=O)n1CC1CO1 (stereo not given) the Potency was “inactive”.
In the case of Cc1nc2c([nH]1)c(=O)n(C)c(=O)n2Cc1ccco1, the “activity, negative = inhibition” value was -1.58% [at 52.9 µM].
For CCCCCCCCCCCC(=O)N(CC)CC, the “activity, negative = inhibition” value was -2.32%.
In the case of CCCCCC(C)=O, the Potency was “inactive”.
With CC(=O)N1C[C@H](O)C[C@H]1C(=O)O the “activity, negative = inhibition” value was 1.85% [at 52.9 µM].
For O=C(O)c1cc(O)c(O)c(O)c1, the Potency was “inactive”.
With Cc1ccc(S(=O)(=O)NCl)cc1 the Potency was “inactive”.
O=C1C(CCS(=O)c2ccccc2)C(=O)N(c2ccccc2)N1c1ccccc1 (stereo not given) was tested, and the “activity, negative = inhibition” value was 0.417% [at 52.9 µM].
In the case of CCCCCCCCOC(C)=O, the “activity, negative = inhibition” value was 1.45%.
With CC(=O)O[C@@]12CO[C@@H]1C[C@H](O)[C@@]1(C)C(=O)[C@H](O)C3=C(C)[C@@H](OC(=O)[C@H](O)[C@@H](NC(=O)OC(C)(C)C)c4ccccc4)C[C@@](O)([C@@H](OC(=O)c4ccccc4)[C@H]21)C3(C)C the “activity, negative = inhibition” value was 0.878% [at 52.9 µM].
In the case of CC/C=C/CCO, the “activity, negative = inhibition” value was -0.821%.
In the case of CC(C)(C)NCC(O)c1cc(O)cc(O)c1 (stereo not given), the “activity, negative = inhibition” value was -2.25% [at 52.9 µM].
With C=C(C)C(=O)OCCOC(=O)CC(C)=O the “activity, negative = inhibition” value was -0.446%.
Cc1cccc(C)c1O was tested, and the Potency was “inactive”.
In the case of Oc1cccc2cc3cccc(O)c3c(O)c12, the “activity, negative = inhibition” value was -15.1%.
In the case of CC(=O)OC1CCCCC1, the “activity, negative = inhibition” value was 1.23%.
With N#C[C@@H]1CC(F)(F)CN1C(=O)CNC1CC2CCC(C1)N2c1ncccn1 (stereo not given in full) the “activity, negative = inhibition” value was 2.05%.

These compounds were tested against Acetylcholinesterase (Homo sapiens) (UniProt P22303) (assay: Acetylcholinesterase (AChE) small molecule antagonists: enzyme-based qHTS assay (AID 1347397; note: nearly all actives have a fitted effect of over 55% in size)). Settings: Potency: AChE enzyme activity inhibition; outcome: AChE enzyme activity inhibition; series mostly up to 115 µM; activity change, negative = inhibition: at the top concentration.
Outline: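 Human recombinant acetylcholinesterase; substrate acetylthiocholine; thiocholine quantified with DTNB (colorimetric). Compound preincubation 30 min RT; reaction 10 min RT.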
In the case of Cc1ccc(C(=O)O)o1, the Potency was “inactive”.
In the case of Oc1ccc(N=Nc2ccccc2)cc1, the “activity change, negative = inhibition” value was 10.2%.
In the case of O=[N+]([O-])c1ccc2ncccc2c1, the “activity change, negative = inhibition” value was -2.04%.
With CCCC(C)=O the Potency was “inactive”.
For CCCC(C)CCC(C)=O (stereo not given), the “activity change, negative = inhibition” value was -3.41%.
C=CC(=C)CCC=C(C)C was tested, and the “activity change, negative = inhibition” value was 1.84%.
CN(C)c1ccc(N=NS(=O)(=O)O)cc1 was tested, and the “activity change, negative = inhibition” value was 90.2%.
In the case of BrCCOc1ccccc1, the “activity change, negative = inhibition” value was 0.954%.
For NNc1nnc(NN)c2ccccc12, the “activity change, negative = inhibition” value was -0.0896% [at 53 µM].
O=C(CCN1CCN(CCO)CC1)N1c2ccccc2Sc2ccc(C(F)(F)F)cc21 was tested, and the “activity change, negative = inhibition” value was 0.787% [at 53 µM].
For O=C(O)c1ccc(O)cc1, the Potency was “inactive”.
In the case of CC(=O)CC/C=C(\C)CC/C=C(\C)CC/C=C(\C)CCC=C(C)C, the “activity change, negative = inhibition” value was -0.581% [at 53 µM].
With CC(C)CC(C)CC(O)CC(C)C (stereo not given) the Potency was “inactive”.
O=Cc1ccc(O)c(O)c1O was tested, and the “activity change, negative = inhibition” value was -0.554% [at 53 µM].
For CCC(C)(C)c1cc(O)c(C(C)(C)CC)cc1O, the “activity change, negative = inhibition” value was 1.29%.
In the case of O=C(O)c1cc(O)c2c(c1)C(=O)c1cccc(O)c1C2=O, the “activity change, negative = inhibition” value was -18.4%.
In the case of CCCCCCC=O, the Potency was “inactive”.
Compound Cn1ccc2cc3c(cc21)CCN3C(=O)Nc1cccnc1 has an activity change, negative = inhibition of -19.7% [at 23.6 µM].
For C/C(=N\O)c1ccc(OCC(=O)N2CCCCC2)cc1, the “activity change, negative = inhibition” value was -0.305% [at 53 µM].
CCCCCC[C@@H](O)C/C=C\CCCCCCCC(=O)OC was tested, and the “activity change, negative = inhibition” value was -1.77%.
For CCC(C)(C)OC, the “activity change, negative = inhibition” value was 0.136%.
For CCO[Si](CCCS)(OCC)OCC, the “activity change, negative = inhibition” value was -2.97%.
With CC(C)=CCC[C@@](C)(O)[C@H]1CC=C(C)CC1 the “activity change, negative = inhibition” value was -0.135% [at 53 µM].
For O=c1n(CC2CO2)c(=O)n(CC2CO2)c(=O)n1CC1CO1 (stereo not given), the Potency was “inactive”.
For Cc1nc2c([nH]1)c(=O)n(C)c(=O)n2Cc1ccco1, the “activity change, negative = inhibition” value was 1.77% [at 53 µM].
For CCCCCCCCCCCC(=O)N(CC)CC, the “activity change, negative = inhibition” value was 4.19%.
With CCCCCC(C)=O the Potency was “inactive”.
For CC(=O)N1C[C@H](O)C[C@H]1C(=O)O, the “activity change, negative = inhibition” value was 0.277% [at 53 µM].
O=C(O)c1cc(O)c(O)c(O)c1 was tested, and the Potency was “inactive”.
With Cc1ccc(S(=O)(=O)NCl)cc1 the Potency was “inactive”.
With O=C1C(CCS(=O)c2ccccc2)C(=O)N(c2ccccc2)N1c1ccccc1 (stereo not given) the “activity change, negative = inhibition” value was -0.415% [at 53 µM].
In the case of CCCCCCCCOC(C)=O, the “activity change, negative = inhibition” value was 0.0088%.
For CC(=O)O[C@@]12CO[C@@H]1C[C@H](O)[C@@]1(C)C(=O)[C@H](O)C3=C(C)[C@@H](OC(=O)[C@H](O)[C@@H](NC(=O)OC(C)(C)C)c4ccccc4)C[C@@](O)([C@@H](OC(=O)c4ccccc4)[C@H]21)C3(C)C, the “activity change, negative = inhibition” value was 0.139% [at 53 µM].
CC/C=C/CCO was tested, and the “activity change, negative = inhibition” value was 0.0223%.
In the case of CC(C)(C)NCC(O)c1cc(O)cc(O)c1 (stereo not given), the “activity change, negative = inhibition” value was 7.13% [at 53 µM].
For C=C(C)C(=O)OCCOC(=O)CC(C)=O, the “activity change, negative = inhibition” value was 0.29%.
In the case of Cc1cccc(C)c1O, the Potency was “inactive”.
For Oc1cccc2cc3cccc(O)c3c(O)c12, the “activity change, negative = inhibition” value was 0%.
CC(=O)OC1CCCCC1 was tested, and the “activity change, negative = inhibition” value was 1.63%.
N#C[C@@H]1CC(F)(F)CN1C(=O)CNC1CC2CCC(C1)N2c1ncccn1 (stereo not given in full) was tested, and the “activity change, negative = inhibition” value was 2.04%.
